# This is a sample that favours compounds with a hit; in the whole collection about 1.7% have one here.
# MazEF act – activators of E. coli MazEF toxin-antitoxin RNase, primary screen, biochemical, fluorescence, uHTS. Endoribonuclease toxin MazF (Escherichia coli (strain K12)), P0AE70. FAM/BHQ RNA-DNA oligo cleavage fluorescence, 5 h. activation, % at 20 µM. 350,000 compounds, 0.32% hits. AID 504720, 2011; in the data active = activation above about 50%
# Target sequence (P0AE70 whole entry, looked up): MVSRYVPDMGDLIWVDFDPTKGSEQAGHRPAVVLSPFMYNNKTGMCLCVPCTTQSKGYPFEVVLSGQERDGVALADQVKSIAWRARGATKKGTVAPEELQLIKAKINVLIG
# SARS 3CLpro inh – SARS-CoV 3CLpro protease inhibitors, primary screen, biochemical, quenched FRET; Replicase polyprotein 1ab (Severe acute respiratory syndrome coronavirus), P0C6X7; recombinant SARS-CoV 3CLpro, quenched FRET peptide cleavage; 290,000 compounds, 0.14% hits; inhibition, % at 6 µM; in the data active = inhibition above about 12%
# BJeLR viability – MLPCN primary cell-based screen for lethality selective to Ras in HRASV12 cells. 300,000 compounds, 0.17% hits. BJeLR (HRASV12) viability, CellTiter-Glo ATP luminescence, 48 h. inhibition, % (concentration not given with the values); in the data active = inhibition above about 50%
# Vc quorum ag – inducers of Vibrio cholerae quorum light production without autoinducers, primary screen, BH1578 luxS cqsA deficient, single point | AID 588436, 2011 | V. cholerae BH1578 lux reporter, luminescence, 6 h | activation, % at 18.7 µM | 350,000 compounds, 0.16% hits; in the data active = activation mostly above about 9.7%, no sharp cut-off
# PfHsp40 yeast – rescue of yeast from PfHsp40 toxicity, primary screen, S. cerevisiae, ATP luminescence; S. cerevisiae expressing PfHsp40, growth rescue; growth rescue, % at 12.5 µM; 340,000 compounds, 0.68% hits; AID 504582, 2011; in the data active = growth rescue above about 28%, passing the limit was not always enough;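 note: yeast W303a lacking pdr1 and pdr3 grown in galactose medium; growth measured after three days at 30 °C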
# DUSP3 inh – VHR1 phosphatase inhibitors, primary screen, biochemical, absorbance, uHTS. Dual specificity protein phosphatase 3 (Homo sapiens), P51452. recombinant VHR phosphatase, pNPP absorbance. inhibition, % at 13.3 µM. 290,000 compounds, 0.52% hits; in the data active = inhibition above about 50%
# Target sequence (P51452 whole entry, looked up): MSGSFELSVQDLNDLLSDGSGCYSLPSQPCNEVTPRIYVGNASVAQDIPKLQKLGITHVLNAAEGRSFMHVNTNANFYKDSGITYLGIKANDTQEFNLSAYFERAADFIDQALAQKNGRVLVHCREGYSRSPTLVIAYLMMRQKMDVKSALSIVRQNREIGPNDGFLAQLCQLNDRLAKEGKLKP
# An asterisk follows results filed as active; i = inactive; . = no result given; + = active, no number.
SMILES,MazEF act,SARS 3CLpro inh,BJeLR viability,Vc quorum ag,PfHsp40 yeast,DUSP3 inh
CCCc1ccc(-c2csc(NC(=O)C3=COCCO3)n2)cc1,1,.,.,0,50*,.
Cc1ccc(CCNc2ncnc(Cl)c2N)cc1,-5,.,.,-1,733*,.
O=C1C(Cc2ccccc2)Nc2ncnc(N3CCc4ccccc4C3)c2N1Cc1ccc(Cl)cc1 (configuration not stated),-7,.,11,i,38*,.
O=C(O)CSCC(=O)Nc1cc(C(F)(F)F)ccc1Cl,3,-2,2,0,-1,8
COC(=O)c1sccc1NC(=O)COc1ccc(F)cc1Cl,-4,-7,13,i,-1,57*
COc1cc(NC(=O)COC(=O)CNC(=O)c2ccc(C)cc2)c(C)cc1[N+](=O)[O-],-6,2,-4,i,86*,4
CCN(C(=O)c1ccc2c(=O)n3c(nc2c1)CCCCC3)c1cc(OC)ccc1OC,4,-3,-1,0,0,-4
CCOC(=O)c1c(/N=C/C2C(=O)NC(=O)NC2=O)sc2c1CCC2,123*,5,.,i,-1,9
CC(C)CCN1C(=O)c2cccc3c(N)ccc(c23)C1=O,i,.,2,1,2,.
COc1ccc(Br)c(C(=O)OCC(=O)N2CCC(Cc3ccccc3)CC2)c1,-1,.,.,0,27*,.
COc1ccc(CCc2nnc(CCC(=O)N(C)Cc3ccnc4ccccc34)o2)cc1,4,1,0,0,1,-10
CCOc1cc(C=O)ccc1O,9,.,.,0,-1,.
CCCNC(=O)CSc1nc2ccccc2c(=O)n1CCC,-10,-2,-4,2,-1,26
CCn1c(CNc2ccc(Cl)cc2)nnc1SCc1ccc(Cl)cc1,-1,5,4,i,166*,4
O=S(=O)(Nc1cccc(-c2ccc(N3CCCCCC3)nn2)c1)c1ccc(F)cc1,18,3,12,0,1,21
CCOc1cc(/C=C2/C(=N)N3C(=NC2=O)SN=C3S(=O)(=O)C(C)C)ccc1OC(=O)c1ccco1,62*,0,-7,-2,10,-1
O=C(NCC1CCCO1)c1nn2c(C(F)(F)F)cc(-c3cc(Br)cs3)nc2c1Br (configuration not stated),71*,-3,-5,i,2,18
Cc1ccc(C(=O)OCC(=O)NC2CCCCC2)o1,4,2,3,1,0,29
CCCCCCN1N=C(C)C(C(=O)c2ccc(Cl)cc2)C1=O (configuration not stated),3,-2,1,0,519*,21
CCOC(=O)C1(CC2CC2)CCN(Cc2cnc(-c3ccc(OC)cc3)nc2)CC1,-5,-3,-6,-3,-1,14
O=C(N=C1SC2CS(=O)(=O)CC2N1c1ccc(Cl)c(Cl)c1)C1CCCO1 (configuration not stated),-3,0,1,1,0,13
Oc1cc(Cl)ccc1Oc1ccc(Cl)cc1Cl,-27,.,-4,-1,263*,.
CCOC(=O)C1=C(COC(=O)CCOc2ccccc2)NC(=O)NC1C (configuration not stated),-3,.,.,-4,0,.
CCCCCC(=O)Nc1nc(C)c(-c2csc(Nc3cc(OC)ccc3OC)n2)s1,-9,-2,-1,i,1,51*
O=C(CSc1nnc2scc(-c3ccccc3)n12)c1ccc2c(c1)OCCO2,55*,-5,-15,16,-1,25
SMILES,MazEF act,SARS 3CLpro inh,BJeLR viability,Vc quorum ag,PfHsp40 yeast,DUSP3 inh
O=C(N[C@@H](Cc1ccccc1)C(=O)CCl)OCc1ccccc1,1,.,.,-1,320*,.
Cc1nc2ccc(NC(=O)c3cccs3)cc2s1,3,-1,3,-5,37*,19
CCN(CC)CCCNC(=O)c1nn2c(C(F)(F)F)cc(-c3ccccc3)nc2c1Cl,12,0,8,-1,-1,60*
NS(=O)(=O)c1ccc(CNC(=O)NC2(c3ccccc3)CC2)cc1,0,-1,10,0,0,50*
Cc1cccc(NC(=O)[C@@H]2CCCN2C(=O)OC(C)(C)C)c1,2,-3,3,i,0,58*
O=C(CNC(=O)c1ccc(=O)[nH]c1)Nc1ccc(F)c(F)c1,6,-1,-1,2,-1,-7
CN=c1scc(-c2ccccc2F)n1/N=C(\C)c1cccnc1,-1,-3,9,i,0,58*
CCc1nc2ccc(C(=O)Nc3ccc4c(c3)OCC(=O)N4)cn2c1N(C)C(=O)Cc1ccccc1,.,.,.,0,.,.
CC(=O)OC1(C)CC(C)C(=O)C(C(O)CC2CC(=O)NC(=O)C2)C1 (configuration not stated),6,.,.,-1,12,.
CSc1ccc(COC(=O)c2cc([N+](=O)[O-])ccc2N2CCOCC2)cc1,-4,.,56*,-2,-1,.
O=S(=O)(c1cccc(C(F)(F)F)c1)N1CCC(CO)(CCCc2ccccc2)CC1,4,7,-7,i,55*,9
CC(C)c1nnc(NC(=O)CCCC(=O)O)s1,3,-2,7,i,-1,10
COc1ccccc1NC(=O)c1ccc(NC(=O)Cc2n[nH]c(=O)c3ccccc23)cc1,72*,-5,12,0,1,19
CC(C)OC(=O)CCC(=O)Nc1nc2ccccc2s1,2,4,2,0,0,52*
O=C1/C(=C/c2cccc(Br)c2)SC(=S)N1CCC(=O)N(CCO)c1ccccc1,-7,-2,-10,0,0,30
COc1cccc(CN(C)C(=O)c2cc(S(=O)(=O)N3CCCC3)ccc2C)c1OC,4,.,.,1,-1,.
CN1C(=O)C(C)(C)c2cc(S(=O)(=O)NCc3ccc(Cl)cc3)ccc21,5,5,-7,0,0,29
COc1ccc(N(C(C)=O)c2nc(C)cc(C)c2C#N)c(OC)c1,-22,-10,-2,0,-1,27
Cc1ccc(C(=O)COC(=O)COc2ccccc2C)cc1,-6,-4,-8,0,-1,22
